Growth data for 8 compounds are collected here from PubChem BioAssay (NCI).

The structures appear in SMILES notation. This is part of a sample that, as a whole, favours compounds with a hit. Of some 83,000 tested, about 20% had one in any assay.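 Testing used 96-well plates and a 48-hour single-concentration exposure. Example: -40 means 40% of the starting cells died.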 Unmarked numbers belong to inactive results. Active and inactive are the calls of the source. Rule for the calls: active = growth percent below 10; inactive = the rest.

Assay in all cases: NCI-60 one-dose screen, 48 h (100 = growth as untreated, 0 = no growth, -100 = all killed)
Conditions in all cases: 10 µM unless noted

The subject of assay [1] is HCT-15 colon.
Assay [2] deals with HT29 colon.
Assay [3] deals with SNB-75 CNS.
In assay [4] the test system is SNB-19 CNS.
The subject of assay [5] is U251 CNS.
Assay [6] has as its system PC-3 prostate.
The test system of assay [7] is SK-MEL-5 melanoma.
For assay [8], the system named is UACC-62 melanoma.
For assay [9], the system named is LOX IMVI melanoma.
For assay [10], the system named is SK-MEL-28 melanoma.
Assay [11] concerns SK-MEL-2 melanoma.
Assay [12] has as its system EKVX NSCLC.
The subject of assay [13] is SN12C renal.
In assay [14] the test system is UO-31 renal.
Assay [15] concerns TK-10 renal.
In assay [16] the test system is ACHN renal.
The subject of assay [17] is CAKI-1 renal.
Assay [18] has as its system A498 renal.
Assay [19] relates to CCRF-CEM leukemia.
Assay [20] has as its system MOLT-4 leukemia.

Consider `C#Cc1nc(C(=O)NCCCCCCC(=O)NO)cs1`, for which the growth in assay [1] is 41.3%; in assay [2] it was 5.53% (active); in assay [3], -65.2% (active); in [4], 30.6%; in assay [5], 6.04% (active); in assay [6], 14.3%. The growth in [7] was -55.9% (active); in [8] it was -63.1% (active); in assay [9], -84.6% (active); in [10], -53.1% (active); in assay [11], 8.08% (active); in assay [12], 53.5%. In addition, the growth in assay [13] was 36.7%; in assay [14], -91.3% (active); in [15], -14.2% (active); in assay [16], -86.5% (active); in assay [17], -80.2% (active); in [18] it was -95.1% (active). In addition, the growth in [19] is -41.4% (active); in [20] it was -26.1% (active).
For `Cc1ccc2c(n1)C(=O)C(Cl)=C(Nc1cccc(C(=O)OC(C)(C)C)c1)C2=O`, the growth was 47.1% in assay [1]; 114% in assay [2]; 95.7% in [3]; 97.6% in assay [4]; 88.5% in [5]; 72% in assay [6]. Further, the growth was 88.1% in assay [7]; 90.7% in assay [8]; 8.98% (active) in [9]; 103% in assay [10]; 115% in assay [11]; 86.3% in [12]. Also, the growth in assay [13] was 94.1%; in assay [14], 78.4%; in assay [15] it was 120%; in assay [16] it was 77%; in assay [17] it was 77.7%; in assay [18] it was 66.6%. In addition, the growth in assay [19] was 10.6%; in [20] it was 6.09% (active).
Take `COc1ccc(/C=N\NC(=O)c2cnn(CC(O)c3ccccc3)c2N)cc1OCc1ccc(Cl)cc1` (stereo not given): the growth in [1] is 70.5%; in [2], 90.6%; in [3], 60.8%; in assay [4], 68.2%; in [5] it was 60.6%; in assay [6], 63.6%. Also, the growth in assay [7] is 92.2%; in [8] it was 81.1%; in assay [9] it was 54.6%; in [10] it was 71.4%; in [11], 92.9%; in assay [12], 79.1%. The growth in [13] is 84.4%; in [14] it was 87.4%; in [15] it was 101%; in assay [16] it was 58.6%; in assay [17] it was 71%; in assay [18], 48%. Besides, the figures for the growth in assay [19] and in [20] were 72.6% and 62.4%, respectively.
With `Cc1ccc(N2CCN(C3=C(Cl)C(=O)c4ncccc4C3=O)CC2)cc1`, the growth was 21% in assay [1]; 106% in assay [2]; 99.1% in [3]; 70.3% in assay [4]; 72.4% in assay [5]; 63.3% in assay [6]. Further, the growth in assay [7] is 90.4%; in assay [8], 29.2%; in assay [9], -32.6% (active); in [10], 80.9%; in assay [11] it was 94.4%; in assay [12], 97%. In addition, the growth in [13] was 27.8%; in assay [14] it was 32%; in [15], 133%; in assay [16] it was 1.41% (active); in [17], 44.3%; in [18], 111%. In addition, the growth is 5.41% (active) in [19] and 13.9% in [20].
Consider `O=C(CSc1nc2ccccc2c(=O)n1-c1ccccc1)N/N=C/c1ccc(Oc2ccc(Cl)cc2)cc1`, for which the growth is 60.8% in assay [1]; 59.1% in assay [2]; 60.1% in [3]; 33.2% in [4]; 15.2% in [5]; 58.7% in assay [6]. In addition, the growth in assay [7] was 71.2%; in [8], 66.6%; in assay [9], 14%; in assay [10] it was 62.4%; in assay [11], 86.9%; in [12] it was 59%. The growth in [13] is 26.9%; in assay [14], 81.2%; in [15] it was 104%; in assay [16] it was 74.5%; in assay [17], 59.2%; in [18] it was 65.7%. Further, the growth in [19] was 50.4%; in [20], 58.7%.
For `COc1ccc2[nH]cc(-c3nc(N)nnc3-c3cn(C)c4ccc(Br)cc34)c2c1`, the growth is 22% in [1]; 2.43% (active) in [2]; -4.14% (active) in assay [3]; 30.5% in assay [4]; 20.2% in [5]; 24.5% in assay [6]. For the same compound, the growth is 15% in assay [7]; 15.9% in assay [8]; 35.4% in [9]; 51.3% in assay [10]; 9.85% (active) in assay [11]; 38.1% in assay [12]. Besides, the growth in assay [13] was 42.6%; in assay [14], 40.7%; in assay [15], 54.3%; in assay [16] it was 40.5%; in assay [17], 29.1%; in assay [18] it was -1.71% (active). Also, the growth in [19] is 2.97% (active); in [20] it was 10.7%.
As for `O=C(O)c1ccc(-n2c(=O)n(-c3cccc(C(F)(F)F)c3)c(=O)c3cc(-c4ccc(F)cc4F)ccc32)cc1`, the growth was 10.4% in assay [1]; 48.5% in assay [2]; -12.1% (active) in [3]; 13.4% in [4]; 11.1% in assay [5]; 3.4% (active) in assay [6]. The growth in assay [7] was -60.4% (active); in assay [8], -3.72% (active); in assay [9], 5.95% (active); in assay [10], 26.1%; in assay [11], -32% (active); in assay [12], 5.67% (active). The growth was -5.12% (active) in assay [13]; 8.03% (active) in assay [14]; 4.33% (active) in assay [15]; 1.36% (active) in assay [16]; -6.76% (active) in assay [17]; -20.5% (active) in assay [18]. In addition, the growth in assay [19] is 19.5%; in assay [20], 4.7% (active).
Turning to `O=C(CCCCCCN1CC(=O)N2[C@@H](c3ccc(Cl)s3)c3[nH]c4ccccc4c3C[C@H]2C1=O)NO`, the growth in assay [1] was 77.1%; in [2], 38.9%; in assay [3] it was 22.5%; in assay [4], 52.2%; in assay [5], 50.3%; in [6] it was 47.4%. In addition, the growth in assay [7] is 19.7%; in assay [8] it was 21.9%; in assay [9], -62.7% (active); in [10], 37.2%; in assay [11], 59.9%; in assay [12], 49.1%. Also, the growth in [13] was 72.7%; in [14] it was 57.8%; in [15] it was 43.4%; in [16], 66.8%; in [17], 48.8%; in assay [18], 72.8%. For the same compound, the growth was 16.7% in assay [19] and 11.2% in assay [20].
